Experiment [1] in a line: liver-stage malaria parasite growth inhibition, primary screen, cell-based, HepG2, luciferase luminescence, HepG2 viability (AID 624349; in the data active means parasite load remaining mostly below about 12%, no sharp cut-off; inactive means mostly above about 10%;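 further: 100% = mean of DMSO negative control wells on the same plate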). The note with it: P. berghei liver stage in HepG2, luciferase luminescence, concentration not given here; parasite load remaining: stronger effect = lower value; viability: measured here: HepG2 viability without parasites.
Experiment [2] in a line: Cy5 fluorescence interference with SSB-bound oligo, artefact control for HCV NS3 helicase inhibitor project, biochemical, NIH Clinical Collection, E. coli SSB (AID 743268; call rule not given here).
Experiment [3] has as its system Hepatitis C virus NS3 helicase. Nature of the experiment: HCV NS3 helicase inhibitors, primary screen, biochemical, fluorescence polarization, NIH Clinical Collection (AID 743270; call rule not given here). The note with it: NS3 helicase binding to Cy5-dT15 DNA, stronger effect = higher value, concentration not given here. Background: Polarisation of emitted light reports the rotation of a fluorescent probe.

Experiment [4] has as its target Single-stranded DNA-binding protein (Escherichia coli (strain K12)) (UniProt P0AGE0). Nature of the experiment: E. coli SSB displacement from DNA, counter-screen for HCV NS3 helicase inhibitor project, biochemical, fluorescence polarization, NIH Clinical Collection (AID 743271; in the data active means inhibition above about 28%). The conditions noted are these: stronger effect = higher value, concentration not given here.
Experiment [5] is described as follows: fluorescence interference in NS3h assay format, artefact control for HCV NS3 helicase inhibitor project, biochemical, NIH Clinical Collection (AID 743272; call rule not given here;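 further: HCV NS3 helicase with a Cy5 labelled single stranded DNA probe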). The conditions noted are these: fluorescence interference counterscreen, stronger effect = lower value. Background: Counterscreens check selectivity or assay interference.
Experiment [6] in a line: modulation of C. elegans fzo-1 (AID 1259413; call rule not given here;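 further: fzo-1 mutant C. elegans worms in liquid wells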). The conditions noted are these: C. elegans fzo-1 modulator screen, mean read-out; stronger effect = higher value.
Experiment [7] in a line: survival rescue of mitochondrial mutant cells in low glucose, primary screen, MELAS cybrids, Rieske KO mouse fibroblasts, CellTiter-Glo (AID 1508586;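 active means mean z-score across replicates of 1.96 or higher in either the MELAS or the Rieske mutant cell line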;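 further: z relative to plate mean and SD of compound and empty wells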). (In general: Cellular ATP, detected with luciferase, serves as a proxy for viable cell number.)
Experiment [8] can be described thus: viability rescue of complex I mutant cybrids, primary screen, cell-based, galactose medium, ATP luminescence (AID 1645843;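 active means z-score of at least 1.8 in each of two replicates, scored against plate mean and spread of sample wells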;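 further: positive z means more ATP and so rescue of galactose-driven cybrid death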). The conditions noted are these: complex I mutant cybrid cells, 72 h, stronger effect = higher value.
The subject of experiment [9] is F380Y. The experiment can be described thus: modulators of BK channel variants, profiling panel, selectivity assay, cell-based, U2OS BacMam, thallium flux, beta subunits (AID 1259406).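 Further: initial slope of Thallos dye fluorescence rise after thallium is added; log ratio against the mean of 0.3% DMSO vehicle wells on the same plate.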 The note with it: at 30 µM.
The subject of experiment [10] is F380Y/beta1. The description is as above. The note with it: at 30 µM.
Experiment [11] relates to F380Y/beta2Delta. The experiment is described as above. The note with it: at 30 µM.
The test system of experiment [12] is F380Y/beta4. The experiment is described as above. The note with it: at 30 µM.
The target in experiment [13] is Calcium-activated potassium channel subunit alpha-1 (Homo sapiens) + Leucine-rich repeat-containing protein 26 (Homo sapiens) (UniProt Q12791+Q2I0M4). The experiment is described as above. The note with it: F380Y/Slo1WT/gamma1, at 30 µM.
Experiment [14] deals with R275C. Described as above. The conditions noted are these: at 30 µM.
Experiment [15] has as its system R275C/beta1. The description is as above. The conditions noted are these: at 30 µM.
Experiment [16] has as its system R275C/beta2Delta. The description is as above. The conditions noted are these: at 30 µM.
The subject of experiment [17] is R275C/beta4. The experiment is described as above. The conditions noted are these: at 30 µM.
The test system of experiment [18] is R275C/Slo1WT/beta2. Described as above. The note with it: at 30 µM.
Experiment [19] in a line: sensitizers of A549 cells to miR-34 induction, primary screen, imaging, A549 dox-inducible miR-34, nuclei and caspase counts (AID 1347080;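 active means compounds whose cell count with miR-34 switched on is under 0.7 times the count with it off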). The note with it: A549 miR-34 inducible, Hoechst nuclei count, 48 h.
[20] abbreviates: MELAS cybrid survival, CellTiter-Glo 48 h, stronger effect = higher value.
[21] abbreviates: Rieske KO mouse fibroblast survival, CellTiter-Glo 72 h.

Values joined by “and” are separate entries in the source; they are usually repeats but may differ in a detail not shown here. Equal entries are not always repeated. Active and inactive are the calls of the source.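 How the source made its calls, unless noted: active means thallium flux through the channel raised or lowered by more than 3 SD from vehicle-only wells, actives on both sides; inactive means the rest.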

Sequence of Calcium-activated potassium channel subunit alpha-1 (Homo sapiens) + Leucine-rich repeat-containing protein 26 (Homo sapiens) (Q2I0M4 whole entry, looked up, one chain of several): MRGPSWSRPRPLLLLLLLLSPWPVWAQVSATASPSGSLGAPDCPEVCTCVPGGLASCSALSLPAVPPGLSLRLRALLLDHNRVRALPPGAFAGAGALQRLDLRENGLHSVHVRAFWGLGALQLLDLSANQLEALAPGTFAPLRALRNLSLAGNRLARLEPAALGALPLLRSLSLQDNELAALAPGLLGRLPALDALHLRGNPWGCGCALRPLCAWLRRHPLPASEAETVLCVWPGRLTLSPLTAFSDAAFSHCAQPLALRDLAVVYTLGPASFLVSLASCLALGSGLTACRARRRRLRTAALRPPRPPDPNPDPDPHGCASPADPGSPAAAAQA

`CCOC(=O)c1ccc(OC(=O)CCCCCN=C(N)N)cc1`: the parasite load remaining in experiment [1] was 117% (inactive) and 36.3% (inactive). Further, in experiment [1], the viability (commonly a read-out of living cells in per cent, often relative to untreated cells) is 77.4% and 88.1%. For the same compound, the results for the fluorescence ratio in experiment [2] and in [5] were 1.04 (inactive) and 0.95 (inactive), respectively. Also, the inhibition (in general, the drop in the measured response relative to a control, in per cent) in experiment [3] was 0.4% (inactive); in [4], -1.64% (inactive). Besides, the mean signal in [6] is 243 (inactive). The z-score is -0.35 (inactive) and 0.272 (inactive) in [7] (setting [20]); 0.185 and -0.0147 in experiment [7] (setting [21]); 0.415 (inactive) and -0.085 (inactive) in experiment [8]. The log fold change Tl+ flux in experiment [9] was -0.0684 (inactive); in [10], -0.00638 (inactive); in [11] it was -0.0274 (inactive); in [12], -0.0274 (inactive); in experiment [13] it was 0.00659 (inactive); in [14], -0.063 (inactive). Moreover, the log fold change Tl+ flux in experiment [15] is -0.0293 (inactive); in [16] it was -0.0476 (inactive); in [17] it was -0.00905 (inactive); in [18], -0.0477 (inactive).

With `CC(CCCCC(=O)Nc1ccc(C(F)(F)F)cc1)NCCc1cnc[nH]1` (stereo not given), in experiment [1], the parasite load remaining was 54.5% (inactive). In addition, the viability in experiment [1] was found to be 67%. The values for the fluorescence ratio in experiment [2] and in experiment [5] were 0.96 (inactive) and 0.92 (inactive), respectively. For the same compound, the values for the inhibition in experiment [3] and in experiment [4] were -8.95% (inactive) and -4.33% (inactive), respectively. Besides, the mean signal in experiment [6] was 233 (inactive). The fold change was 0.859 (inactive) and 0.909 (inactive) in experiment [19] (stronger effect = lower value, cell number ratio, induced over uninduced); 1.55 and 0.779 in [19] (measured here: relative caspase fold change +Dox/-Dox). In addition, the cell count in experiment [19] (measured here: total cells with miR-34 induction, stronger effect = lower value) was 8900 and 8240; in experiment [19] (measured here: total cells without miR-34 induction), 10400 and 9060. Further, in [8], the z-score is 0.675 (inactive) and -0.77 (inactive). The log fold change Tl+ flux was 0.0425 (inactive) in experiment [9]; 0.0554 (inactive) in [10]; -0.00659 (inactive) in experiment [11]; -0.0291 (inactive) in [12]; 0.0127 (inactive) in [13]; -0.0675 (inactive) in [14]. The log fold change Tl+ flux in [15] is 0.0449 (inactive); in experiment [16], 0.0193 (inactive); in experiment [17], 0.0332 (inactive); in experiment [18] it was 0.00571 (inactive).

As for `CCN(CC)CC#CCOC(=O)C(O)(c1ccccc1)C1CCCCC1` (stereo not given), the fluorescence ratio in [2] is 1.01 (inactive); in experiment [5], 0.97 (inactive). Also, the inhibition is -5.91% (inactive) in experiment [3] and 1.05% (inactive) in experiment [4]. Further, the mean signal in experiment [6] is 265 (inactive). The z-score was -0.351 (inactive) and 0.357 (inactive) in [7] (setting [20]); 0.474 and 0.0643 in experiment [7] (setting [21]); -1.22 (inactive) and -1.39 (inactive) in experiment [8]. For the same compound, the log fold change Tl+ flux in experiment [9] was -0.0501 (inactive); in [10], -0.0697 (inactive); in experiment [11], -0.0326 (inactive); in experiment [12], 0.0257 (inactive); in [13], -0.0619 (inactive); in experiment [14], -0.105 (active). Moreover, the log fold change Tl+ flux in experiment [15] is -0.00047 (inactive); in experiment [16], -0.0198 (inactive); in experiment [17], 0.205 (active); in experiment [18], -0.0121 (inactive).

With `CC(C)C[C@H](NC(=O)[C@@H](O)[C@H](N)Cc1ccccc1)C(=O)O`, in experiment [1], the parasite load remaining was 23.8% (inactive). In experiment [1], the viability was 136%. Besides, the fluorescence ratio in experiment [2] is 0.92 (inactive); in experiment [5] it was 0.88 (inactive). Moreover, the results for the inhibition in experiment [3] and in experiment [4] were 0.66% (inactive) and 9.06% (inactive), respectively. The mean signal in experiment [6] was 255 (inactive). Also, the z-score in experiment [7] (setting [20]) is -0.957 (inactive); in experiment [7] (setting [21]), 0.817; in experiment [8] it was 0.375 (inactive) and 0.725 (inactive). Moreover, the log fold change Tl+ flux in [9] was -0.0323 (inactive); in experiment [10] it was -0.0233 (inactive); in [11], 0.0093 (inactive); in [12] it was -0.0304 (inactive); in experiment [13] it was -0.0684 (inactive); in experiment [14], -0.0391 (inactive). Also, the log fold change Tl+ flux is 0.000543 (inactive) in experiment [15], -0.0202 (inactive) in experiment [16], 0.00103 (inactive) in [17] and -0.0673 (inactive) in [18].

The values are drawn from PubChem BioAssay.
